Bioassay records (PubChem)
G9a block – qHTS Assay for Inhibitors of Histone Lysine Methyltransferase G9a; Histone-lysine N-methyltransferase EHMT2 (Homo sapiens), Q96KQ7; G9a H3K9 monomethylation, AlphaScreen, 2 h; 350,000 tested, 8.8% active; Potency, µM (series often up to 102 µM), for inactives: top-dose activity, negative = inhibition, most hits filed as inhibitors; further: on the % scale 0 is the no-effect control and ±100 the full control effect; nearly all actives have a fitted effect of over 75% in size
Target sequence (Q96KQ7 913-1193 limits assumed): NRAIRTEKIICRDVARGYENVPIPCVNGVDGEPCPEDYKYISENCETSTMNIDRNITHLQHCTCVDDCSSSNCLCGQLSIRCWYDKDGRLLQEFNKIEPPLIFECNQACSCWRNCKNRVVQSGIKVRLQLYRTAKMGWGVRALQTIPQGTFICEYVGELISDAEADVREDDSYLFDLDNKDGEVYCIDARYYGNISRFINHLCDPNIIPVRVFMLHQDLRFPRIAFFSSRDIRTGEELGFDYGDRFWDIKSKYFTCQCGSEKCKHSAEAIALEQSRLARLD
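Using a bead-based AlphaScreen, monomethylated H3K9 product from 2 h room-temperature reactions (G9a 20 nM, peptide 500 nM, SAM 20 uM) was detected with 0.5 ug/mL rabbit anti-H3K9me1 antibody.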
BAZ2B inh – qHTS Assay for Inhibitors of BAZ2B; 360,000 tested, 4.4% active; AlphaScreen BAZ2B-H3K14Ac peptide displacement; AID 504333, 2011; Bromodomain adjacent to zinc finger domain protein 2B (Homo sapiens), Q9UIF8; Potency, µM (highest dose often 114 µM), without a hit: top-dose activity change, negative = inhibition, hits mostly inhibitors; further: on the % scale 0 is the no-effect control and ±100 the full control effect; nearly all actives have a fitted effect of over 60% in size
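Complex of BAZ2B and biotin-H3K14Ac (50 nM apiece) forms over 30 min at RT, then faces library compounds up to 110 uM for another 30 min; AlphaScreen beads added, 20 min dark incubation, luminescence read.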
HP1b chromo inh – HTS for Inhibitors of HP1-beta Chromodomain Interactions with Methylated Histone Tails; AlphaScreen HP1-beta / biotin-H3K9me3 peptide binding; Potency, µM (series often up to 114 µM), for the others: top-dose activity change, negative = inhibition, hits mostly inhibitors; 390,000 tested, 0.56% active; AID 540317, 2011; further: nearly all actives have a fitted effect of over 70% in size
Target sequence (P83916 whole entry, looked up): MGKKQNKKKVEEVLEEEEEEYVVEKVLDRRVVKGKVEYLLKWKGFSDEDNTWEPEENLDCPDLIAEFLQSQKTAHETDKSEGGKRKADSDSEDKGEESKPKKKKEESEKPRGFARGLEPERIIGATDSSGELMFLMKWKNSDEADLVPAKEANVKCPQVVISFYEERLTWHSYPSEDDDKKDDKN
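AlphaScreen: HP1-beta (50 nM) preformed 30 min with biotin-H3(1-18)K9me3 peptide (50 nM) in PBS pH 7.4, 0.01% Tween-20. Compound added for 30 min at RT, then streptavidin donor/nickel chelate acceptor beads (10 ug/mL) for 30 min.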
L3MBTL1 inh – qHTS Assay for the Inhibitors of L3MBTL1; Potency, µM (highest dose often 57.1 µM), inactives show at the highest dose activity, negative = inhibition, hits mostly inhibitors; Lethal(3)malignant brain tumor-like protein 1 (Homo sapiens), Q9Y468; 230,000 tested, 0.66% active; AlphaScreen L3MBTL1–H3K9me1 peptide binding; further: on the % scale 0 is the no-effect control and ±100 the full control effect; nearly all actives have a fitted effect of over 60% in size
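AlphaScreen assay: L3MBTL1 (50 nM final) was preincubated 30 min at room temperature with biotinylated H3(1-15)K9me1 peptide (75 nM final), then 30 min with library compounds; streptavidin donor and nickel chelate acceptor beads (10 ug/mL final) added, 30 min dark.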
JMJD2A Tudor inh – qHTS Assay for Inhibitors of JMJD2A-Tudor Domain. Lysine-specific demethylase 4A (Homo sapiens), O75164. AlphaScreen JMJD2A-Tudor / H3K4me3 peptide binding. Potency, µM (doses to about 114 µM), for inactives: at the highest dose activity change, negative = inhibition, hits mostly inhibitors. 390,000 tested, 4.4% active. AID 504339, 2011; further: on the % scale 0 is the no-effect control and ±100 the full control effect; nearly all actives have a fitted effect of over 50% in size
* marks the source's active call; other numbers are inactive results; u = inconclusive; x = not tested or not shown; ! = not active in a repeat; [ ] = another dose, or the depositor's remark. This is a sample that favours compounds with a hit; in the whole collection about 11% have one here. The call rests on the fitted dose curve; in most records, active means well fitted inhibition curve with a large enough effect; inconclusive means small, poorly fitted or top-dose-only effect; inactive means no such curve, though single readings can be large or run the other way. Potency means the concentration at half of the fitted maximal effect.

SMILES	G9a block	BAZ2B inh	HP1b chromo inh	L3MBTL1 inh	JMJD2A Tudor inh
Oc1ccc2c(c1)OCC1(O)Cc3cc(O)c(O)cc3C21 (centres undefined)	-115.2%[2.33 µM]	x	u	x	20µM*
COc1cccc(-n2c(SCC(N)=O)nc3ccccc3c2=O)c1	6.6%	-1.7%	32.2%	2.7%	-8.5%
Cc1ccc(C)c(NC(=O)CN(C)C(C)C(=O)N2CC(C)CC(C)C2)c1 (centres undefined)	56.2µM*	-4.6%	47.8%	4.8%	-19.7%
Clc1cc2cccnc2c2ccccc12	-24.8%[59 µM]	63.1%	70.5%	18.5%	28.4%
Cc1ccc(-c2nc(S(=O)(=O)c3ccc(Cl)cc3)c(N3CCCCC3)o2)cc1	2.82µM*	u	u	x	-33.7%
Cc1ccc(Cl)cc1N1CCN(C(=O)CSc2cc(=O)n(C)c3ccccc23)CC1	-38.2%[59 µM]	x	16.3%	x	u
C/C(=C\c1ccc(C(=O)O)cc1)c1ccc2c(c1)C(C)(C)CCC2(C)C	15.8µM*!	6.5%	3.5%	-2.4%	-23.4%
Clc1ccc(-c2ccc(C=Nc3ccc(N4CCOCC4)cc3)o2)c(Cl)c1	35.5µM*	-20.8%	-3.7%	5.2%	u
COc1ccc(-c2nc3ccccc3o2)cc1NC(=O)C(C)(C)Oc1ccc(Br)cc1	-19.9%[59 µM]	-14.0%	17.4%	x	-1.9%
CC1CC2=C(NC(=S)NC2c2ccccc2F)/C(=C/c2ccccc2F)C1 (centres undefined)	17.8µM*	u	-8.3%	-16.3%	u
CC(=O)c1ccc(NC(=S)Nc2ccc(N3CCOCC3)cc2)cc1	44.7µM*	-26.8%	-17.0%	-19.3%	-5.8%
Cc1nn(-c2ccccc2)cc1C(c1c(N)[nH]c(=S)[nH]c1=O)c1c(N)[nH]c(=S)[nH]c1=O	31.6µM*	-36.3%	13.9%	-16.9%	-15.0%[11.4 µM]
COc1cc2nc(Cl)nc(N3CCN(C)CC3)c2cc1OC	u	1.8%	x	x	x
COc1ccc(C=C2C=C(C(C)(C)C)C(=O)C(C(C)(C)C)=C2)cc1OC	x	25.1µM*	u	-5.1%	31.6µM*
Nc1c(C(=O)Nc2ccccc2)nnn1Cc1ccc(F)cc1Cl	45.2%[59 µM]	u	52.6%	x	-18.9%
Cc1cc(C)cc(-n2ccnc2SCC(=O)Nc2ccc(C)cc2C)c1	11.2µM*	31.6µM*	-10.6%[57 µM]	x	39.8µM*
COc1ccc(COCC(O)CN2CCC(CN3C(=O)c4cccc5cccc(c45)C3=O)CC2)cc1OC (centres undefined)	79.4µM*	-38.5%	7.1%	-4.1%	-20.2%
Cn1c(SCC(=O)N2CCOCC2)nnc1-c1cccc(NC(=O)c2ccccc2F)c1	u	10.6%	31.9%	-8.1%	-5.5%
O=C(NC1CCN(Cc2ccccc2)CC1)c1ccc(Cn2c(=S)[nH]c3ccc(N4CCOCC4)cc3c2=O)cc1	2.5%[59 µM]	u	14.3%	x	-23.3%
O=C(COC(=O)c1cc(Br)ccc1O)NNC(=O)c1ccc([N+](=O)[O-])cc1	44.7µM*	-0.4%	41.8%	-8.3%	-5.2%
CC(/C=C/c1ccccc1)=N\NC(=S)NC(C)C	50.1µM*	u	u	-29.8%	44.7µM*
O=c1nc2cccc3c2=c(/c1=C(\O)c1ccccc1)c1ccccc1c3=O	u	89.1µM*	35.9%	-29.3%	-29.8%
O=C(CN1CCN(c2ncc(C(F)(F)F)cc2Cl)CC1)N1CCN(c2ncc(C(F)(F)F)cc2Cl)CC1	50.1µM*	3.2%	18.1%	x	-14.2%
CC(Sc1nnc(-c2cccs2)n1N)C(=O)NCC1CCCO1 (centres undefined)	50.1µM*	3.9%	22.2%	2.5%	2.0%
COc1ccc([N+](=O)[O-])cc1NC(=O)/C=C/C(=O)O	3.5%	-0.7%	16.7%	-4.0%	-9.5%
SMILES	G9a block	BAZ2B inh	HP1b chromo inh	L3MBTL1 inh	JMJD2A Tudor inh
CC1CN(c2ccc([N+](=O)[O-])c(NCCOc3ccc(Cl)cc3)c2)CC(C)N1 (centres undefined)	44.7µM*	11.2µM*	u	-18.7%	31.6µM*
Cc1cc(CN(C)C(=O)CC2C(=O)NCCN2Cc2c(F)cccc2Cl)n[nH]1 (centres undefined)	39.8µM*	33.0%	23.9%	-1.7%	9.0%
O=C(CN1C(=O)COc2ccc(S(=O)(=O)Nc3ccccc3)cc21)Nc1cccc(Cl)c1	-5.7%[59 µM]	-18.0%	24.8%	x	-20.0%
CC1=CC(C)(C)Nc2ccc(OC(=O)CN3C(=O)c4ccccc4C3=O)cc21	35.5µM*	17.8µM*	u	-24.8%	u
Cc1ccc(OCCN2C(=O)c3ccccc3C2=O)c([N+](=O)[O-])c1	-9.1%[59 µM]	-18.3%	29.3%	-1.0%	-15.8%
CS(=O)(=O)Nc1cccc(-c2cncnc2NCc2ccccc2)c1	-25.1%[0.501 µM]	x	x	x	x
Cc1c2cnn(-c3ccccc3)c(=O)c2c(C)n1CCCC(=O)Nc1ccc(F)cc1F	-3.6%[59 µM]	u	-0.2%	x	-27.9%
CCN(CC)CCC(c1cc(OC)c(OC)c(OC)c1)c1c(OC)cc(OC)c2c1OC(=O)CC2c1ccc(N(C)C)cc1 (centres undefined)	x	x	-32.8%	x	31.6µM*
Cc1ccc(OC(=O)c2cccc([N+](=O)[O-])c2)c(-n2nc3ccccc3n2)c1	21.1%[59 µM]	-5.6%	17.3%	12.7%	-19.3%
N#CC(c1ccccc1)c1ccc2c(C(F)(F)F)cc(C(F)(F)F)nc2n1 (centres undefined)	10µM*	10µM*	14.1µM*	x	44.7µM*
CCc1ccc2c(CN3CCN(Cc4ccccc4)CC3)cc(=O)oc2c1	70.8µM*	-19.3%	9.9%	x	-29.8%
CC1=NN(C(N)=S)C(=O)C1N=Nc1ccccc1 (centres undefined)	1.7%	2.2%	25.6%	16.3%	-18.8%
O=C(NCc1ccccc1Cl)c1ccc(NC(=O)c2nsc3ccccc23)cc1	1.8%[59 µM]	-1.2%	18.8%[57 µM]	x	-10.1%
CCOC(=O)c1cnc2ccccc2c1Nc1cccc(OC)c1	4.9%[59 µM]	34.2%	98.3%	x	15.2%
COc1ccccc1Nc1nc(N)nc(CN2CCN(c3ccccc3)CC2)n1	u	50.1µM*	-0.6%	x	56.2µM*
Cc1nn(-c2ccccc2)c(C)c1NC(=O)COC(=O)c1ccccc1	u	6.4%	34.6%	-1.0%	7.0%
CCOc1cc2[nH]c(=S)n(CC3CCCO3)c(=O)c2cc1OCC (centres undefined)	u	-0.2%	16.4%	4.3%	u
CCC(C(=O)c1ccccc1)P(=O)(NN)c1ccccc1 (centres undefined)	x	2.8%	39.9%	0.0%	-9.4%
COc1cc(NC(=O)C(CCSC)NS(=O)(=O)c2ccc3c(c2)oc(=O)n3C)cc(OC)c1 (centres undefined)	6.2%[59 µM]	5.2%	19.9%	x	-7.7%
Cc1ccc2c(c1)c1c(n2CC(O)CN2CCCCC2C)CCCC1 (centres undefined)	44.7µM*	u	-21.2%	x	-9.6%[11.4 µM]
Clc1ccccc1-c1ccc2ncnc(NC3CCNCC3)c2c1	0.2%[0.501 µM]	x	x	x	x
CCc1nn(CC(=O)NC(C)CCc2ccccc2)c(=O)c2cc3occc3n12 (centres undefined)	28.8%	-17.3%	-2.4%	x	44.7µM*
